Screening results (PubChem BioAssay)
Most compounds without a hit are left out; they make up all but 3.2% or so of the library.
CHT inh: inhibitors of human choline transporter CHT | B-score at 10 µM | CHT-expressing cells, membrane potential dye, choline response; stronger effect = lower value | AID 488975 | Q9GZV3 | 310,000 compounds, 0.86% hits;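 active = B-score over 3 SD under the library average, and starting fluorescence ratio not unusually high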;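 note: choline stimulus applied at its EC90 after an EC20 pre-addition; B-score computed on integrated fluorescence ratio after choline addition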
HDAC3 inhib: human HDAC3 inhibition; O15379; recombinant HDAC3, fluorogenic peptide/trypsin coupled, fluorescence; inhibition, % at 8.3 µM; 320,000 compounds, 0.15% hits; AID 2718; in the data active = inhibition above about 26%, passing the limit was not always enough
PHOSPHO1 inh: PHOSPHO1 (human) inhibition; recombinant PHOSPHO1, absorbance phosphatase assay; inhibition, % at 13.3 µM; 290,000 compounds, 1.1% hits; AID 1565; in the data active = inhibition above about 60%
TMEM16A inh: mouse TMEM16A channel inhibition, primary screen; Q8BHY3; HEK293 TMEM16A/YFP iodide influx fluorescence, ionomycin; normalized B-score (activity score, 25-100; higher = stronger inhibition) at 10 µM; 310,000 compounds, 1.2% hits; AID 588511;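 active = ratio plate-corrected score three or more library SD toward inhibition, starting fluorescence score within five deviations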;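 note: score derived from kinetic fluorescence span divided by baseline fluorescence per well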
Target sequence (Q8BHY3 whole entry, looked up): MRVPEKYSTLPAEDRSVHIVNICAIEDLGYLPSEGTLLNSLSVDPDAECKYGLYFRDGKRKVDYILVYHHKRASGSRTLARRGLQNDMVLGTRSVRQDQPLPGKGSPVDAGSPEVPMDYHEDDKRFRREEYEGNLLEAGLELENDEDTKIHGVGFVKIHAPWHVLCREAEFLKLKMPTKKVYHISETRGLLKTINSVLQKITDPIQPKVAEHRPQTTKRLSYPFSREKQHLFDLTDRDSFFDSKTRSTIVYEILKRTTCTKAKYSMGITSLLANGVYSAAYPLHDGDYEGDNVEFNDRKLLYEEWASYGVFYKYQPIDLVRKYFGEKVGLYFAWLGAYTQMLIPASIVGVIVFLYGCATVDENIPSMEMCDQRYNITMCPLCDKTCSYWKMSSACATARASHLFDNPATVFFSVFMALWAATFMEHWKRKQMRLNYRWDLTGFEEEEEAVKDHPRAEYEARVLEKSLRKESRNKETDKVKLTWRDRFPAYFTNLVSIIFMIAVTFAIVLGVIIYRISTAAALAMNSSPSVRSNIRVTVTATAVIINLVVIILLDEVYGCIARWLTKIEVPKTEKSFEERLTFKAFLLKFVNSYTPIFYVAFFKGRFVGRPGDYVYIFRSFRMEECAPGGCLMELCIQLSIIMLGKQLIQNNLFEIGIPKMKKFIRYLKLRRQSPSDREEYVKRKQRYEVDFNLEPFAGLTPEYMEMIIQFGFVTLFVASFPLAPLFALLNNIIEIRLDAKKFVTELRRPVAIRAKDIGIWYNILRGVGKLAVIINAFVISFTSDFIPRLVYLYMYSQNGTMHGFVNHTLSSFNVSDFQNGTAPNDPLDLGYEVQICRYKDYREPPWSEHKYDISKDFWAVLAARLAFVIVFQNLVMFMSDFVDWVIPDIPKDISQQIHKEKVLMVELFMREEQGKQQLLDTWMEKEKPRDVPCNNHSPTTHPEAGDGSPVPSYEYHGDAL
CHT allo act: allosteric activators of human choline transporter CHT; CHT-expressing cells, membrane potential dye, choline EC20; stronger effect = higher value; LV-AA mutant CHT in HEK293 cells; AID 488977; 310,000 compounds, 0.49% hits; B-score at 10 µM;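 active = initial fluorescence not abnormally high and integrated response B-score, plate-corrected, over 3 SD above library mean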
TMEM16A act: mouse TMEM16A channel activation, primary screen; 340,000 compounds, 0.3% hits; B-score at 10 µM; HEK293 TMEM16A/YFP-H148Q/I152L, iodide quench fluorescence; stronger effect = lower value; Q8BHY3;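 active = fluorescence-ratio B-score plate-corrected deviation score at least 3 library SD below zero, with starting fluorescence score within 5 deviations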;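 note: channel opened by trigger with iodide after compound preincubation; score built on the fluorescence ratio of max minus min over baseline; more negative score means more quench and so TMEM16A activation or potentiation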
The depositor's hits bear a star; i = inactive; ? = inconclusive; · = no result shown.

SMILES	CHT inh	HDAC3 inhib	PHOSPHO1 inh	TMEM16A inh	CHT allo act	TMEM16A act
O=C1Nc2cc(C(=O)NCCCN3CCOCC3)ccc2S/C1=C/c1ccccc1F	i	5.4	10.0	i	i	i
Cc1ccc(NC(=O)CN(C)C(=O)CNC(=O)c2ccc3c(c2)OCO3)cc1	i	-5.4	·	i	i	i
Cc1ccc2c(c1)N(S(=O)(=O)c1ccc(CN3C(=O)c4cccnc4C3=O)cc1)CCO2	i	-8.4	41.2	i	i	-22.9*
CC(C)(C)Cc1nnc(NS(=O)(=O)c2ccc(F)cc2)s1	i	-0.3	77.6*	i	i	i
Cc1ccc(CCNC(=O)C2CCCN(c3ncnc4c3nc3n4CCCCC3)C2)cc1 (stereo not drawn)	i	3.7	80.2*	i	i	i
CCOC(=O)c1cn2nc(Oc3ccc(OC)cc3)ccc2n1	i	0.2	21.9	i	i	i
Oc1ccc(Cl)cc1Cc1cc(Cl)ccc1O	i	3.5	-1.4	100*	i	i
Cn1cc(C(=O)c2ccc(Cl)cc2)cc1-c1nc2ccccc2n1C	i	2.1	8.3	100*	i	i
CCOc1cc2[nH]c(=S)n(C3CC3)c(=O)c2cc1OCC	i	1.8	5.5	i	i	i
Cn1c(NC(=O)c2ccccc2Br)cc(=O)n(C)c1=O	i	8.4	-5.8	i	i	i
CCC(=S)/C=C1\Sc2ccccc2N1CCCS(=O)(=O)O	i	-1.3	64.4*	i	i	i
O=C(CSc1nnc(-c2cccnc2)n1Cc1ccco1)c1ccc2ccccc2c1	i	-1.0	69.9*	i	i	i
COc1ccc(Cl)cc1NC(=O)CC(=O)Nc1cc(Cl)ccc1OC	i	7.9	17.4	i	i	i
Cc1c(C(=O)N(Cc2ccco2)Cc2cccs2)oc2ccccc12	·	-0.4	·	·	·	i
CSc1nnc(N2C(=O)C(O)=C(C(=O)c3ccc(C)o3)C2c2ccc(C)cc2)s1 (stereo not drawn)	i	8.4	27.6	i	i	-4.8*
C#CCOCCOCCOCCNc1nc(N2CCN(C(=O)CCCCCCCCCCNC(=O)[C@@H](CCC(=O)O)n3cc(CCCCCN)nn3)CC2)nc(N2CCN(C(=O)CCCCCCCCCCNC(=O)[C@H](CCCCN)n3cc(C[C@@H](C)CC)nn3)CC2)n1	i	?	·	100*	i	-5.73*
Cc1cc(=O)oc2c(C)c(OC(C)C(=O)NCCCN3CCCC3=O)ccc12 (stereo not drawn)	i	-7.4	26.3	i	i	i
Cc1ccc2nc(C3CCN(CC(=O)Nc4ccc5c(c4)OCCO5)CC3)[nH]c2c1	i	-2.6	-25.0	i	i	i
COc1cccc(-c2nnn(CC(=O)N(CC(C)C)C3CCS(=O)(=O)C3)n2)c1 (stereo not drawn)	i	1.0	·	i	i	i
COc1ccccc1-c1coc2c(CN3CCCC(C)C3)c(O)ccc2c1=O (stereo not drawn)	i	-57.5	40.4	i	i	i
Cc1ccc(NC(=O)CSc2nnnn2C)cc1S(=O)(=O)N(C)C	i	12.8	-1.1	i	i	i
CN(C)c1ncnc2c1NC1=C(S2)C(=NCCCC(=O)O)CC(C)(C)C1	i	10.6	86.6*	i	i	i
O=C(Cc1ccccc1[N+](=O)[O-])NCCC1=CCCCC1	i	4.0	48.4	i	i	i
CCOc1ccc(Nc2nc(N3CCOCC3)nc(N3CCOCC3)n2)cc1	i	-1.7	53.9	i	i	i
CCOC(=O)c1c(NC(=O)CSc2ncn[nH]2)sc(C(=O)N(C)C)c1C	i	8.0	·	i	i	i
SMILES	CHT inh	HDAC3 inhib	PHOSPHO1 inh	TMEM16A inh	CHT allo act	TMEM16A act
OC(c1ccccn1)C(O)c1ccccn1 (stereo not drawn)	·	·	·	·	·	i
COc1cc(C)nc(N2CCCC(C(=O)Nc3cc(Cl)ccc3OC)C2)n1 (stereo not drawn)	i	3.1	46.1	25*	i	i
COc1ccc(OC)c(C2CC(=O)N3CN(c4cccc(Cl)c4)CSC3=C2C#N)c1 (stereo not drawn)	i	5.4	93.7*	i	i	i
Cc1ccccc1OCC(O)Cn1c(SC(C)C)nc2c1c(=O)[nH]c(=O)n2C (stereo not drawn)	i	6.3	91.4*	i	i	i
CCn1c(-c2cccn(Cc3ccc(Cl)cc3Cl)c2=O)n[nH]c1=S	i	-1.3	44.8	i	i	i
CSCCc1nc(SCC(=O)Nc2nnc(C)s2)[nH]c1C	i	4.2	67.5*	i	i	i
